The values that follow come from PubChem BioAssay AID652183 (National Center for Advancing Translational Sciences (NCATS), 2013).

Results filed as inconclusive are left out. A number with no mark means an inactive call. Calls of active or inactive are those of the source. The call rests on the fitted dose curve; in most records, active means well fitted inhibition curve with a large enough effect; inconclusive means small, poorly fitted or top-dose-only effect; inactive means no such curve, though single readings can be large or run the other way.

The nature of this assay: qHTS Assay for Lipid Storage Modulators: Differentiation Assay against Probe and Analogs. Conditions: 3T3-L1 adipocyte differentiation, BODIPY lipid imaging, 8 d; series mostly up to 20 µM; activity change, negative = inhibition: at the top concentration. The text has this:
Storing lipids as a reservoir for energy or the anabolism of elementary metabolites is a common feature of probably all cells and is conserved from bacteria to humans. The universal cellular lipid storage organelle is the so-called lipid storage droplet (LD). Although ubiquitous, LDs share a simple structure composed of a hydrophobic core that harbors the storage lipids, which is shielded by a droplet-specific phospholipid monolayer to which proteins are attached. The current model of LD biogenesis involves an incorporation of the lipid core into the membrane leaflets of the endoplasmic reticulum (ER) followed by a subsequent budding-like maturation of a LD, which ultimately pinches off. Once released, LD volume can increase by localized lipogenesis or fusion of existing droplets. Storage lipids are re-mobilized enzymatically by lipase activity. Lipase regulation in the adipocyte is heavily studied and involves multiple components including catecholamine signaling, the LD-associated proteins Perilipin and comparative gene identification-58 (CGI-58) and at least two lipases named hormone sensitive lipase (HSL) and adipocyte triglyceride lipase (ATGL). LD regulation outside of the adipocyte is poorly understood and only few components are known. However, there is an urgent need to learn more about ectopic fat depots as mislocalized storage of lipids, for example in the liver or muscle, is an eminent health problem associated with insulin resistance or the metabolic syndrome. We developed a laser-scanning cytometer assay to enable 1,536-well screening and combined the results of the small molecules screen with an RNAi database based on lipid storage. […] NIH Chemical Genomics Center [NCGC] MLPCN Grant: MH085686 Assay Submitter (PI): Mathias Beller, Max-Planck-Institut fur Biophysikalische Chemie
3T3L1 cells were obtained from ATCC (CL-173). Pre-adipocyte medium (PM-1), differentiation medium (DM-2) and after adipocyte medium (AM-1) were purchased from Zen-Bio (# PM-1-L1, DM-2-L1, AM-1-L1). 200 uL of PM-1containing 3,000 cells was dispensed into each well of a 96-well plate (Corning, #3340), and the assay plates were incubated at 37 °C, 95% humidity and 5% CO2 for 3-5 days. The differentiation of pre-adipocyte to adipocyte was induced by removing the pre-adipocyte medium and replacing with 200 uL of differentiation medium. 1 uL of compounds at different concentrations dissolved in differentiation medium were added to the assay plates, along with medium exchange for differentiation to test their effects on adipocyte differentiation. The final DMSO concentration was 0.5%.Triacsin C (Sigma-Aldrich T-4540), an inhibitor of long-chain fatty acyl CoA synthetase that blocks synthesis of triglycerides, was used as a positive control for lipid under-storage. After 3 days, differentiation medium was replaced with adipocyte maintenance medium and assay plates were incubated for 5 days. Aspirated the medium, then Cells were fixed using 4% of paraformaldehyde in PBS for 30 minutes at room temperature, washed 3 times with PBS buffer. Finally, the cells were stained using 200 uL of PBS containing BODIPY lipid dye 493/530 (1:2000 dilution, Molecular Probes), Hoechst 33342 (1:1000 dilution, Life Technologies, #H3570) and CellMask deep red dye (1:10,000 dilution, Life Technologies, #H32721) with Washer dispenser EL406(Biotek). Images were acquired using InCell 2000 (GE), number of cells, number of lipids, size of lipids and cells were analysis using GE Investigator software.
For orientation: Quantitative high-throughput screening tests each substance at several concentrations.
With `CCOc1ccc(CCNC(=O)c2cc3sccc3n2CCN2CCOCC2)cc1OCC`, the “activity change, negative = inhibition” value is -18.7%.
As to `O=C(NC1CCCc2c1cnn2-c1cccc(O)c1)c1ccccn1` (stereo not given), the Potency is 3.16 µM (active).
For `CCOc1ccc(CCNC(=O)c2ccnn2Cc2cccc(C)c2)cc1OCC`, the Potency was 2.82 µM (active).
`CCn1c(C(=O)NCCc2ccc(OC)cc2)cc2sccc21`: the Potency is 12.6 µM (active).
In the case of `CCOc1cc(F)c(CCNC(=O)c2cc3sccc3n2Cc2ccccc2)cc1OCC`, the “activity change, negative = inhibition” value is -65.8%.
For `CC(C)Oc1ccc(CCNC(=O)c2cc3sccc3n2Cc2ccccc2)cc1OC(C)C`, the Potency is 3.98 µM (active).
Still for that read-out and setting: the same measure for `CCOc1cc(CCNC(=O)c2cc3sccc3n2Cc2ccccc2)cc(F)c1OCC`: 2.82 µM (active).
Consider `CCOc1ccc(CCNC(=O)c2ccc3ccccc3n2)cc1OCC`, for which the “activity change, negative = inhibition” value was -81%.
Regarding `CCOC(=O)C1CCN(C(=O)C(C)(C)NC(=O)Nc2ccc(-c3ccccc3)cc2)CC1`, the Potency was 1.12 µM (active).
On to `CCOC(=O)C1CCN(C(=O)C2(NC(=O)Nc3ccccc3Cl)CCC2)CC1`, for which the Potency was 2.82 µM (active).
